The panel holds about 83,000 compounds, 20% with a hit somewhere; the sample as a whole holds those more often.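 Testing used 96-well plates and a 48-hour single-concentration exposure. Example: -40 means 40% of the starting cells died.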 Values without a mark were called inactive. Activity calls are given as the source filed them. How the source made its calls: active means growth percent below 10; inactive means the rest.

Some test systems named below: NCI-H23 lung; NCI-H226 lung; NCI-H322M lung; NCI-H460 lung; NCI-H522 lung; A549/ATCC NSCLC; 786-0 renal; COLO 205 colon; DU-145 prostate; K-562 leukemia; MALME-3M melanoma; MDA-MB-231 breast; RXF 393 renal; SF-268 CNS; SF-295 CNS; SF-539 CNS; UACC-257 melanoma; M14 melanoma; HOP-92 NSCLC.
Assay in all cases: NCI-60 one-dose screen, 48 h (100 = growth as untreated, 0 = no growth, -100 = all killed)
Holding throughout (details): 10 µM unless noted

For `O=C1NC(=O)c2c1c1c3ccccc3[nH]c1c1oc3ccc(F)cc3c21`, the growth is 61.9% in the assay with NCI-H23 lung; 54% with NCI-H226 lung; 50.7% in the assay with NCI-H322M lung; 52.9% in the assay with NCI-H460 lung; 50.4% with NCI-H522 lung; 86% with A549/ATCC NSCLC. Moreover, the growth in the assay with 786-0 renal was 90.3%; with COLO 205 colon, 79.4%; in the assay with DU-145 prostate it was 77.4%; with K-562 leukemia, 78.4%; with MALME-3M melanoma it was 48.6%; in the assay with MDA-MB-231 breast, 77.9%. Besides, the growth with RXF 393 renal was 69.1%; in the assay on SF-268 CNS it was 79.5%; in the assay on SF-295 CNS, 71%; in the assay on SF-539 CNS, 64.3%; in the assay with UACC-257 melanoma, 95.1%; in the assay with M14 melanoma, 45.1%.
On to `O=C(N/N=C/c1ccc(O)cc1O)c1ccc(Nc2ccnc(C(F)(F)F)c2)cc1`, for which the growth in the assay with NCI-H23 lung was 52.4%; with NCI-H226 lung, 16.8%; in the assay with NCI-H322M lung, -3.47% (active); in the assay with NCI-H460 lung, 24.6%; with HOP-92 NSCLC it was 40.9%; with NCI-H522 lung, 44.2%. The growth in the assay on A549/ATCC NSCLC was 80.6%; in the assay with 786-0 renal, 33.7%; in the assay with COLO 205 colon it was 9.64% (active); with DU-145 prostate, 53.5%; in the assay on K-562 leukemia, 74.9%; in the assay with MALME-3M melanoma, 46.6%. The growth was 46.1% in the assay with MDA-MB-231 breast; 95.3% with RXF 393 renal; 41.1% in the assay with SF-268 CNS; 47.8% in the assay with SF-295 CNS; 27.6% in the assay on SF-539 CNS; 44.6% with UACC-257 melanoma. The growth in the assay with M14 melanoma was 36.1%.
As to `Cc1cc2nc3c4ccccc4n(CCN(C)C)c3nc2cc1C`, the growth is 8.98% (active) in the assay with NCI-H23 lung; 11.3% in the assay with NCI-H226 lung; 0.121% (active) in the assay with NCI-H322M lung; -32.7% (active) with NCI-H460 lung; 28.1% in the assay with HOP-92 NSCLC; -19.1% (active) in the assay on NCI-H522 lung. In addition, the growth was 23.2% in the assay with 786-0 renal; -29.8% (active) in the assay with COLO 205 colon; 1.97% (active) with DU-145 prostate; 8.35% (active) in the assay with K-562 leukemia; -10.5% (active) in the assay on MALME-3M melanoma; 3.96% (active) in the assay with MDA-MB-231 breast. Also, the growth with RXF 393 renal was 8.24% (active); in the assay with SF-268 CNS, 31.2%; in the assay with SF-295 CNS, 27.6%; in the assay on SF-539 CNS, 12.2%; in the assay on UACC-257 melanoma it was 2.35% (active); in the assay on M14 melanoma, 13.2%.
Turning to `Cn1cc(-c2csc(-c3cn(C(=O)OC(C)(C)C)c4ccccc34)n2)c2ccnc(Cl)c21`, the growth in the assay with NCI-H23 lung was 57.1%; in the assay with NCI-H226 lung it was 46.4%; in the assay on NCI-H322M lung, 85.3%; in the assay with NCI-H460 lung, 22.4%; in the assay with HOP-92 NSCLC, 58.5%; with A549/ATCC NSCLC it was 26.8%. Further, the growth in the assay on 786-0 renal is 67.2%; in the assay with COLO 205 colon, 39.8%; in the assay with DU-145 prostate, 74.1%; in the assay with K-562 leukemia, 68.1%; in the assay with MALME-3M melanoma it was 90%; with MDA-MB-231 breast it was 38.3%. Also, the growth with RXF 393 renal was 63.6%; in the assay with SF-268 CNS, 71.8%; in the assay on SF-295 CNS it was 62.4%; with SF-539 CNS it was 68.3%; in the assay on UACC-257 melanoma it was 59.5%; with M14 melanoma, 79%.
As to `CN(C)c1ccc(/C=C/C(=O)c2ccc(Nc3nc(Nc4ccc(F)cc4)nc(Nc4ccc(Cl)cc4)n3)cc2)cc1`, the growth with NCI-H23 lung was 73.3%; in the assay on NCI-H226 lung, 89.3%; in the assay on NCI-H322M lung, 95.7%; in the assay with HOP-92 NSCLC it was 51.3%; with NCI-H522 lung, 56.4%; with A549/ATCC NSCLC it was 53%. In addition, the growth with 786-0 renal is 71.2%; in the assay with COLO 205 colon, 64.2%; in the assay on DU-145 prostate, 84.4%; in the assay with K-562 leukemia, 23.7%; in the assay on MALME-3M melanoma it was 64.3%; with MDA-MB-231 breast, 80.1%. For the same compound, the growth with RXF 393 renal was 22.4%; in the assay with SF-268 CNS, 84.1%; with SF-295 CNS, 44.8%; with SF-539 CNS it was 82.2%; in the assay with UACC-257 melanoma, 82.2%; with M14 melanoma it was 54%.
Regarding `CC/C(Cc1ccccc1)=C(\c1ccc(OCCN2CCCCCC2)cc1)c1ccc(OC(=O)NCc2ccccc2)cc1`, the growth was 74.9% with NCI-H23 lung; 90% in the assay on NCI-H226 lung; 96.6% in the assay with NCI-H322M lung; 5.51% (active) in the assay with NCI-H460 lung; 56% in the assay on HOP-92 NSCLC; 84.7% in the assay with NCI-H522 lung. The growth in the assay with A549/ATCC NSCLC was 64.4%; in the assay with 786-0 renal, 58.4%; with COLO 205 colon, -24.2% (active); with DU-145 prostate, 83.2%; with K-562 leukemia it was -11.8% (active); in the assay on MALME-3M melanoma, 61.3%. Moreover, the growth is 74.4% in the assay on MDA-MB-231 breast; 77.4% in the assay on RXF 393 renal; 77.3% with SF-268 CNS; 107% with SF-295 CNS; 79.7% in the assay with SF-539 CNS; 77.6% in the assay on UACC-257 melanoma. For the same compound, the growth in the assay on M14 melanoma is 56.3%.
For the compound `O=C1NC(=Nc2ccc(O)cc2)S/C1=C\c1cccs1`, the growth in the assay on NCI-H23 lung is 47.4%; in the assay on NCI-H226 lung, 57.4%; with NCI-H322M lung, 35.3%; in the assay on NCI-H460 lung, 3.62% (active); with HOP-92 NSCLC it was -7.99% (active); in the assay with NCI-H522 lung, 15.5%. For the same compound, the growth with A549/ATCC NSCLC is 35.4%; in the assay with 786-0 renal it was 20.2%; in the assay with COLO 205 colon it was 105%; in the assay with DU-145 prostate, 44.6%; with K-562 leukemia, 14.7%; with MALME-3M melanoma, 68.8%. Further, the growth in the assay on MDA-MB-231 breast is 57.9%; with RXF 393 renal, 41.2%; with SF-268 CNS, 50%; with SF-295 CNS, 34.8%; with SF-539 CNS, 16.7%; with UACC-257 melanoma, 70.5%. In the assay with M14 melanoma, the growth is 34.8%.
Turning to `CN1CCCc2cc(/C=C3/SC(=S)N(CCc4ccc(O)cc4)C3=O)ccc21`, the growth in the assay on NCI-H23 lung was 94.1%; in the assay with NCI-H226 lung, 88.5%; in the assay on NCI-H322M lung, 95.1%; with NCI-H460 lung it was 95.1%; in the assay on HOP-92 NSCLC, 48.3%; with NCI-H522 lung, 43.8%. Besides, the growth in the assay with A549/ATCC NSCLC is 87.3%; in the assay on 786-0 renal it was 87.6%; in the assay with COLO 205 colon, 112%; with DU-145 prostate, 85.9%; in the assay with K-562 leukemia it was 27.6%; in the assay on MALME-3M melanoma, 96.6%. For the same compound, the growth was 81.8% with MDA-MB-231 breast; 94.6% with RXF 393 renal; 76.3% in the assay with SF-268 CNS; 99.7% in the assay on SF-295 CNS; 84.8% with SF-539 CNS; 93.2% in the assay on UACC-257 melanoma. For the same compound, in the assay on M14 melanoma, the growth was 78.6%.

These data come from PubChem BioAssay (NCI).
